Laboratory results reported in PubChem BioAssay (NCATS).
Records with an inconclusive call do not appear. Calls follow the shape of the dose curve; as a rule, active = well fitted activation curve with a large enough effect in the signal ratio, with a control signal flat (not every such curve was filed as active); inconclusive = small, poorly fitted or top-dose-only effect, or effect the other way, or a change in a side signal; inactive = flat fitted curve, though single readings scatter; the % refers to the signal ratio.

Test: qHTS Assay for Identification of Small Molecule Agonists for Hypoxia Response Element Signaling Pathway (AID 914); also: % of control where 0% means no effect
Details: ME-180 (cervical carcinoma) HRE-bla reporter, beta-lactamase ratio, CoCl2, 17 h; active compounds read high
Procedure, shortened: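 In Opti-MEM containing 0.5% dialyzed FBS and 10 mM HEPES, ME-180 HRE-bla cells received a compound titration and EC50 CoCl2. They were incubated 17 hours, then CCF4-loaded 2.5 hours at room temperature before ratio reading.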

activation, inactive:
COc1ccc(COC(=O)N/N=C2/C[C@@H](O)[C@@H](O)[C@@H]3[C@@H]4C(=O)N(Cc5ccc6c(c5)OCO6)C(=O)[C@H]4CC[C@H]23)cc1 -9.34%
Cc1cc2c(nc1C)CCCCN2C[C@H](O)CN1CCCc2nc(-c3ccc(Br)cc3)ccc21 -0.373%
COC(=O)C/C=C\[C@@H](C)[C@H]1C=C[C@H](O)[C@@H](CO)O1 10.7%
CSCC[C@@H]1NC(=O)C/C=C\[C@@H](C)COC(=O)[C@@H](C)COC1=O -8.61%
CO[C@H]1COC(=O)[C@H](C)COC(=O)[C@H](C)NC(=O)C/C=C\[C@H]1C 5.98%
CC(C)[C@H](NC(=O)OC(C)(C)C)[C@@H](O)CC(=O)C(C)(C)C 3.44%
COC(=O)C(C(=O)OC)[C@@H]1CCCC(=O)C1 -2.41%
